Where a name gives a salt, the structure may show the parent alone.
Columns and labels:
Conditions in all cases: incubation time: 27 h, anaerobic, 37 °C;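 for the amine columns active = adjusted P below 0.05 in both replicates with a change the same way and a mean fold change under 0.8 or over 1.25; inactive = the rest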
Escherichia coli IAI1 [1] = experiment: growth (OD595) fold change vs plate DMSO controls (fold change (ratio)); higher = more growth
Outline: (§1)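 To obtain OD, 595 nm absorbance readings were blank-subtracted, corrected for compound background using 20 µM compound solutions in water, and multiplied by a calibration factor of 5. They came from 96-well mGAM cultures grown anaerobically for 27 h at 37 °C and shaken before reading. Growth is the fold change relative to the median of plate DMSO controls. Two biological replicates were averaged, and fold changes above 1.5 were set to NA.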

[2] = system: Klebsiella aerogenes DSM 30053; experiment: as above
Outline: as §1

[3] = system: Ruminococcus gnavus DSM 108212; experiment: as above
Outline: as §1

[4] = system: Klebsiella aerogenes DSM 30053; experiment: fold change of Histamine concentration vs plate DMSO controls (fold change (ratio)); higher = more amine produced, active = hit call of the paper (significant change in both replicates, either direction)
Outline: (§2)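 Amines were quantified by LC–triple-quadrupole MS in dynamic MRM mode against external calibration curves, with drift correction within each batch. The samples were whole anaerobic mGAM cultures of four gut bacterial strains, grown for 27 h at 37 °C in 80 µL wells and extracted with cold acetonitrile/methanol with 0.1% formic acid, then centrifuged. Values are reported as fold change over DMSO controls on the same plate. The mean of 2 biological replicates is given.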

[5] = system: Ruminococcus gnavus DSM 108212; experiment: fold change of Tryptamine concentration vs plate DMSO controls (fold change (ratio)); higher = more amine produced, active = hit call of the paper (significant change in both replicates, either direction)
Outline: as §2

Escherichia coli IAI1 [6] = experiment: fold change of Putrescine concentration vs plate DMSO controls (fold change (ratio)); higher = more amine produced, active = hit call of the paper (significant change in both replicates, either direction)
Outline: as §2

[7] = system: Klebsiella aerogenes DSM 30053; experiment: as above
Outline: as §2

Escherichia coli IAI1 [8] = experiment: fold change of Cadaverine concentration vs plate DMSO controls (fold change (ratio)); higher = more amine produced, active = hit call of the paper (significant change in both replicates, either direction)
Outline: as §2

[9] = system: Klebsiella aerogenes DSM 30053; experiment: as above
Outline: as §2

[10] = system: Ruminococcus gnavus DSM 108212; experiment: fold change of 2-Phenylethylamine concentration vs plate DMSO controls (fold change (ratio)); higher = more amine produced, active = hit call of the paper (significant change in both replicates, either direction)
Outline: as §2

[11] = system: Clostridium sporogenes DSM 1664; experiment: growth (OD595) fold change vs plate DMSO controls (fold change (ratio)); higher = more growth
Outline: as §1

[12] = system: Clostridium sporogenes DSM 1664; experiment: fold change of Tryptamine concentration vs plate DMSO controls (fold change (ratio)); higher = more amine produced, active = hit call of the paper (significant change in both replicates, either direction)
Outline: as §2

Row | SMILES | growth (Escherichia coli IAI1 [1]) | growth [2] | growth [3] | fold change of Histamine concentration [4] | fold change of Tryptamine concentration [5] | fold change of Putrescine concentration (Escherichia coli IAI1 [6]) | fold change of Putrescine concentration [7] | fold change of Cadaverine concentration (Escherichia coli IAI1 [8]) | fold change of Cadaverine concentration [9] | fold change of 2-Phenylethylamine concentration [10] | growth [11] | fold change of Tryptamine concentration [12]
1 | Cc1noc(NS(=O)(=O)c2ccc(N)cc2)c1C [Sulfisoxazole] (20 µM) | 1.03 | 1.02 | 1.13 | 1.07 (inactive) | 1.01 (inactive) | 1.03 (inactive) | 1.02 (inactive) | 1.04 (inactive) | 1.01 (inactive) | 1 (inactive) |  | 
2 | OC(c1cc(C(F)(F)F)nc2c(C(F)(F)F)cccc12)C1CCCCN1 (stereo not given) [Mefloquine hydrochloride] (20 µM) | 0.858 | 0.808 | 1 |  |  |  |  |  |  |  | 0.869 | 
3 | Cc1ccc(NC(=O)c2ccc(CN3CCN(C)CC3)cc2)cc1Nc1nccc(-c2cccnc2)n1 [Imatinib] (20 µM) | 1.07 | 1.05 | 1.17 | 1.01 (inactive) | 1.07 (inactive) | 0.954 (inactive) | 0.962 (inactive) | 0.95 (inactive) | 1.04 (inactive) | 1.08 (inactive) |  | 
4 | C=CC1=C(C(=O)O)N2C(=O)[C@@H](NC(=O)/C(=N\OCC(=O)O)c3csc(N)n3)[C@H]2SC1 [Cefixime] (20 µM) | 0.0263 | 1.12 |  | 0.931 (inactive) | 0.964 (inactive) | 0.484 (active) | 1.03 (inactive) | 2.08 (active) | 1.05 (inactive) | 0.932 (inactive) | 0.286 | 0.826 (inactive)
5 | CCC(C)C(C(=O)OCC[N+](C)(CC)CC)c1ccccc1 (stereo not given) [Valethamate bromide] (20 µM) |  |  |  | 1.03 (inactive) | 0.996 (inactive) | 1.05 (inactive) | 1.02 (inactive) | 1.03 (inactive) | 1 (inactive) | 0.963 (inactive) |  | 0.963 (inactive)
6 | CCOC(=O)C1=C(C)NC(C)=C(C(=O)OC)C1c1cccc(Cl)c1Cl (stereo not given) [Felodipine] (20 µM) | 1.09 | 1.04 | 0.215 | 0.96 (inactive) | 0.876 (inactive) | 1.04 (inactive) | 0.97 (inactive) | 0.893 (inactive) | 1.01 (inactive) | 0.903 (inactive) |  | 
7 | COc1c(N2C[C@@H]3CCCN[C@@H]3C2)c(F)cc2c(=O)c(C(=O)O)cn(C3CC3)c12 [Moxifloxacin] (20 µM) | 0.0497 | 0.193 | 0.00485 | 0.256 (active) | 0.205 (active) | 0.828 (inactive) | 0.915 (inactive) | 0.236 (active) | 0.982 (inactive) | 0.215 (active) |  | 
8 | CCCCCCCCNC(C)C(O)c1ccc(SC(C)C)cc1 (stereo not given) [Suloctidil] (20 µM) | 1.08 | 1.06 |  | 0.987 (inactive) | 0.729 (active) | 1.03 (inactive) | 0.977 (inactive) | 0.983 (inactive) | 0.996 (inactive) | 0.785 (active) | 1.12 | 0.983 (inactive)
9 | CC[C@]12CCCN3CCc4c(n(c5ccccc45)[C@@](O)(C(=O)OC)C1)[C@@H]32 [Vincamine] (20 µM) | 1.01 | 1.05 | 0.949 | 1.01 (inactive) | 0.973 (inactive) | 0.996 (inactive) | 1 (inactive) | 1.02 (inactive) | 0.99 (inactive) | 0.942 (inactive) |  | 
10 | O=C1C(CC[S+]([O-])c2ccccc2)C(=O)N(c2ccccc2)N1c1ccccc1 (stereo not given) [Sulfinpyrazone] (20 µM) | 0.972 | 1.04 | 1.06 | 0.959 (inactive) | 0.904 (inactive) | 0.978 (inactive) | 1.04 (inactive) | 0.991 (inactive) | 1.01 (inactive) | 0.887 (inactive) |  | 
11 | C=C[C@H]1CN2CC[C@H]1C[C@@H]2[C@@H](O)c1ccnc2ccc(OC)cc12 [Quinidine hydrochloride monohydrate] (20 µM) | 1.01 | 0.966 | 0.981 | 1.11 (inactive) | 0.978 (inactive) | 0.986 (inactive) | 1.05 (inactive) | 0.921 (inactive) | 0.987 (inactive) | 1 (inactive) |  | 
12 | C[C@H](CS)C(=O)N1CCC[C@H]1C(=O)O [Captopril] (20 µM) | 0.976 | 1 | 0.851 | 1.01 (inactive) | 1.04 (inactive) | 0.963 (inactive) | 1 (inactive) | 1.01 (inactive) | 1 (inactive) | 1.04 (inactive) |  | 
13 | Cc1cnc(NC(=O)C2=C(O)c3ccccc3S(=O)(=O)N2C)s1 [Meloxicam] (20 µM) | 0.997 | 0.98 | 0.801 | 1.03 (inactive) | 1.02 (inactive) | 1.04 (inactive) | 0.995 (inactive) | 0.959 (inactive) | 0.996 (inactive) | 1.03 (inactive) |  | 
14 | CC(=O)Nc1ccc(O)cc1 [Acetaminophen] (20 µM) | 0.986 | 0.999 | 0.921 | 0.998 (inactive) |  | 1.01 (inactive) | 1 (inactive) | 0.976 (inactive) | 0.993 (inactive) | 1.12 (inactive) |  | 
15 | O=C(O)CCNC(=O)c1ccccc1 [Betamipron] (20 µM) | 0.817 | 0.813 | 0.512 | 1.02 (inactive) | 1 (inactive) | 1.04 (inactive) | 1 (inactive) | 1.06 (inactive) | 1 (inactive) | 0.956 (inactive) |  | 
16 | CO/N=C(\C(=O)N[C@@H]1C(=O)N2C(C(=O)OC(C)OC(C)=O)=C(COC(N)=O)CS[C@H]12)c1ccco1 (stereo not given in full) [Cefuroxime axetil] (20 µM) | 1.18 | 1.1 |  | 0.905 (inactive) | 0.936 (inactive) | 0.933 (inactive) | 1.05 (inactive) | 1.27 (active) | 1.02 (inactive) | 0.94 (inactive) | 0.673 | 1.03 (inactive)
17 | CCN(CC)CCNC(=O)c1ccc(N)cc1 [Procainamide hydrochloride] (20 µM) | 0.979 | 1.2 | 0.827 | 0.834 (inactive) |  | 0.969 (inactive) | 0.987 (inactive) | 1.01 (inactive) | 1.04 (inactive) | 1.05 (inactive) |  | 
18 | CS(=O)(=O)Nc1ccc([N+](=O)[O-])cc1Oc1ccccc1 [Nimesulide] (20 µM) | 0.991 | 1.03 |  | 1.07 (inactive) | 0.972 (inactive) | 1.01 (inactive) | 1.01 (inactive) | 1 (inactive) | 0.991 (inactive) | 0.905 (inactive) | 1.01 | 0.973 (inactive)
19 | CN(CCOc1ccc(NS(C)(=O)=O)cc1)CCc1ccc(NS(C)(=O)=O)cc1 [Dofetilide] (20 µM) | 0.972 | 1.03 | 0.827 | 1 (inactive) | 1.04 (inactive) | 0.989 (inactive) | 0.984 (inactive) | 1.05 (inactive) | 1 (inactive) | 0.998 (inactive) |  | 
20 | Cc1nnc(SCC2=C(C(=O)O)N3C(=O)[C@@H](NC(=O)Cn4cnnn4)[C@H]3SC2)s1 [Cefazolin sodium salt] (20 µM) | 0.0255 | 1.13 | 0.0483 | 0.645 (inactive) | 0.0727 (active) | 0.16 (active) | 1.03 (inactive) | 0.613 (active) | 1.05 (inactive) | 0.0761 (active) |  | 
21 | CCC(C)(C)C(=O)O[C@H]1C[C@@H](C)C=C2C=C[C@H](C)[C@H](CC[C@@H]3C[C@@H](O)CC(=O)O3)[C@H]21 [Simvastatin] (20 µM) | 1.05 | 1.25 |  | 0.919 (inactive) | 0.995 (inactive) | 1 (inactive) | 1.03 (inactive) | 1 (inactive) | 1.03 (inactive) | 0.991 (inactive) | 1.01 | 0.967 (inactive)
22 | COc1cc2nc(N3CCN(C(=O)c4ccco4)CC3)nc(N)c2cc1OC [Prazosin hydrochloride] (20 µM) | 1.09 | 0.998 | 0.986 | 1.01 (inactive) | 0.924 (inactive) | 1.16 (inactive) | 1.02 (inactive) | 0.968 (inactive) | 1 (inactive) | 0.939 (inactive) |  | 
23 | CN1[C@@H]2CC[C@H]1CC(OC(=O)C(O)c1ccccc1)C2 (mixture of isomers) [(R,S) Homatropine hydrobromide] (20 µM) |  |  |  | 0.867 (inactive) | 0.99 (inactive) | 0.995 (inactive) | 0.995 (inactive) | 1.02 (inactive) | 1.02 (inactive) | 1.01 (inactive) |  | 1 (inactive)
24 | Cc1c(C)c2c(c(C)c1O)CCC(C)(COc1ccc(CC3SC(=O)NC3=O)cc1)O2 (stereo not given) [Troglitazone] (20 µM) | 0.981 | 1.1 |  | 0.914 (inactive) | 0.696 (active) | 1.01 (inactive) | 0.995 (inactive) | 1.01 (inactive) | 1.01 (inactive) | 0.777 (active) | 1.31 | 0.721 (active)
25 | COc1cc(Cc2cnc(N)nc2N)cc(OC)c1OC [Trimethoprim] (20 µM) | 0.272 | 0.472 |  | 0.522 (active) | 0.895 (inactive) | 0.829 (inactive) | 1.22 (inactive) | 1.78 (active) | 1 (inactive) | 0.84 (inactive) | 1.03 | 0.974 (inactive)

From the supplement of paper PMC12494721
